# Assays:
# Conditions in all cases: concentration: 1 μM, replicates: in singlicate; n = 1
# FAK = tested on: T1, FAK
# T1 construct: gene PTK2
# FER = tested on: FER
# FES = tested on: FES
# FGFR1 = tested on: FGFR1
# FGFR2 = tested on: FGFR2
# FGFR3 = tested on: FGFR3
# FGFR4 = tested on: FGFR4
# FGR = tested on: FGR
# FLT1 = tested on: FLT1
# FLT3-autoinhibited = tested on: FLT3-autoinhibited
# FLT3 = tested on: FLT3
# FLT4 = tested on: FLT4
# FRK = tested on: FRK
# FYN = tested on: FYN
# GAK = tested on: GAK
# GCN2(Kin.Dom.2,S808G) = tested on: T2, GCN2(Kin.Dom.2,S808G)
# T2 construct: gene EIF2AK4
# GRK1 = tested on: GRK1
# GRK2 = tested on: T3, GRK2
# T3 construct: gene ADRBK1
# GRK3 = tested on: T4, GRK3
# T4 construct: gene ADRBK2
# GRK4 = tested on: GRK4
# 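Note: KINOMEscan kinase panel screen.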
Structure (SMILES),%Inh (FAK) [%],%Inh (FER) [%],%Inh (FES) [%],%Inh (FGFR1) [%],%Inh (FGFR2) [%],%Inh (FGFR3) [%],%Inh (FGFR4) [%],%Inh (FGR) [%],%Inh (FLT1) [%],%Inh (FLT3-autoinhibited) [%],%Inh (FLT3) [%],%Inh (FLT4) [%],%Inh (FRK) [%],%Inh (FYN) [%],%Inh (GAK) [%],"%Inh (GCN2(Kin.Dom.2,S808G)) [%]",%Inh (GRK1) [%],%Inh (GRK2) [%],%Inh (GRK3) [%],%Inh (GRK4) [%]
Cc1c(O)cccc1Nc1ccnc2ccc(C(F)(F)F)cc12.Cl [GW466413],0,15,0,0,0,0,0,58,28,0,0,9,79,68,64,9,14,0,8,0
Cc1nnc(-c2ccc3occ(-c4ccc(S(C)=O)cc4)c3c2)[nH]1 (centres unmarked),0,0,14,0,0,0,3,19,0,31,33,18,1,0,24,0,20,0,40,11
Cc1cc(NCC(c2ccccc2)c2ccccc2)nc(NCc2ccc(C(F)(F)F)cc2)n1 [GW497681],0,0,0,0,0,20,1,20,11,0,0,0,0,0,0,0,0,0,22,0
CC(C)(C)c1ccc(C(=O)Nc2cn3cc(-c4cccnc4)ccc3n2)cc1,12,0,29,27,21,16,0,19,22,0,65,16,23,0,18,21,41,0,0,0
Cc1cccc(-c2nc(C)cc(Nc3ccncc3)n2)n1 [GSK257997],0,42,0,7,14,16,0,8,32,0,5,13,0,36,0,0,0,0,0,0
Cc1csc(-c2nc(Nc3ccncc3)c3ccccc3n2)n1 [GW869640],3,7,10,17,6,6,16,7,19,26,39,6,4,24,21,13,27,0,0,29
CN1C(=O)C(Nc2ccc(Cl)c(C(=O)O)c2)=C(c2ccc(Cl)cc2)C1=O [SB-404290],7,5,0,0,0,0,0,0,0,22,0,0,0,0,14,9,12,0,4,19

# Reference: paper PMC5540273 (PLoS ONE, 2017)
